Source: PubChem BioAssay (NCATS)
Records with an inconclusive call do not appear. A call without a number means that no potency is given here. Calls of active or inactive are those of the source. Calls come from the whole dose curve; as a rule, active = well fitted cell-killing curve with a large enough effect; inconclusive = small, poorly fitted or top-dose-only effect; inactive = flat fitted curve, though single readings scatter.

Experiment: Cell Viability - LYMP2-008 (AID 980);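 note: cells exposed to compound for 24 h at 37 °C; nearly all actives have a fitted effect of over 60% in size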
Conditions: LYMP2-008 lymphoblastoid cell viability, qHTS; series mostly up to 92.2 µM
Description: NIH Chemical Genomics Center [NCGC]
NIH Molecular Libraries Screening Centers Network [MLSCN]
National Institutes of Environmental Health Sciences [NIEHS]
National Toxicology Program [NTP]
We have developed a 1536-well cell-based assay for quantitative high throughput screening (qHTS) against a number of cell lines to determine in vitro cytotoxicity of small molecules. This particular assay uses a human lymphoblastoid cell line (LYMP2-008) purchased from Coriell Institute for Medical Research.
NCGC Assay Protocol Summary:
The CellTiter-Glo luminescent cell viability assay (Promega) is a homogeneous method to measure the number of viable cells in culture. The end point readout of this assay is based on quantitation of intracellular ATP, an indicator of metabolic activity, using the luciferase reaction. Luciferase catalyzes the oxidation of beetle Luciferin to oxyluciferin and light in the presence of ATP. The luminescent signal is proportional to amount of ATP present.
Using the CellTiter-Glo luminescent cell viability assay, the amount of cellular ATP was measured in the lymphoblastoid cell line with complete culture medium following compound treatment for 24 hours. The assay was performed in opaque white Kalypsys 1536-well plates. In the screen, tetraoctylammonium bromide was used as positive control. Library compounds were measured for their ability to cause acute toxicity in the cell line, as reflected by a decrease in intracellular ATP levels, in a concentration-dependent manner. […] AC50 values were determined from concentration-response data modeled with the standard Hill equation.
qHTS protocol for CellTiter Glo lymphoblastoid cellular assay
[Step] [Parameter] [Value] [Description]
1. Reagent; 5 uL; 2500 lymphoblastoid cells/well
2. Time; 5 hr; 37 C incubation
4. Controls; 23 nL; Tetraoctylammonium bromide 6.4pM to 92 uM
5. Time; 24 hr; 37 C incubation
6. Reagent; 5 uL; CellTiter Glo reagent
7. Time; 30 min; Room Temperature
8. Detection; Luminescence; Viewlux plate reader
Keywords: cell viability, cytotoxicity, lymphoblastoid cell line, luminescence, NTPHTS, NTPHTS_NCGC, NIEHS, DSSTox, MLSMR, MLSCN, NIH Roadmap, qHTS, NCGC
For `Nc1cccc(O)c1`, the Potency was “inactive”. In the case of `CC1CCC2CC1C2(C)C` (stereo not given), the Potency is reported as “inactive”. For `BrC(Br)C(Br)Br`, the Potency was “inactive”. In the case of `Cc1ccc([N+](=O)[O-])c(N)c1`, the Potency is reported as “inactive”. For `Cc1cccc(C)c1O`, the Potency was “inactive”. In the case of `Cc1ccc2ncccc2c1`, the Potency is reported as “inactive”. For `O=C(O)CN(CC(=O)O)CC(=O)O`, the Potency was “inactive”. In the case of `O=Cc1ccc(CO)o1`, the Potency is reported as “inactive”. For `Cc1ccc(Cl)cc1N`, the Potency was “inactive”. With `CCCC(Cl)CCCC(Cl)CCC(Cl)CCC(Cl)CCC(Cl)CCCC(Cl)CCC` (stereo not given) the Potency was “inactive”. With `O=C(O)CNC(=O)c1ccc(CO)o1` the Potency was “inactive”. With `Nc1cccc(C(F)(F)F)c1` the Potency was “inactive”. With `Nc1nc2ccccc2[nH]1` the Potency was “inactive”. For `Cc1ccccc1Br`, the Potency was “inactive”. In the case of `Nc1nc(-c2ccccc2)cs1`, the Potency is reported as “inactive”. In the case of `O=Cc1ccccc1Cl`, the Potency is reported as “inactive”. In the case of `CC(=O)Nc1ccc(C)cc1`, the Potency is reported as “inactive”. In the case of `Nc1ccc([N+](=O)[O-])c(N)c1`, the Potency is reported as “inactive”. In the case of `CCOc1ccccc1N`, the Potency is reported as “inactive”. In the case of `C=C(C)C(=O)OCCCCCCCCCC`, the Potency is reported as “inactive”. With `COC(=O)CCCC(=O)OC` the Potency was “inactive”. With `CCC(C)(C)OC` the Potency was “inactive”. In the case of `Cc1ccccc1C(=O)O`, the Potency is reported as “inactive”. In the case of `CCC(C)(C)C`, the Potency is reported as “inactive”. For `CC(=O)Nc1ccccc1C`, the Potency was “inactive”. For `Cc1ccc2oc(=O)ccc2c1`, the Potency was “inactive”. For `O=C(Cl)c1cccc([N+](=O)[O-])c1`, the Potency was “inactive”. In the case of `BrC/C=C/CBr`, the Potency is reported as “inactive”. For `CCNc1cc(O)ccc1C`, the Potency was “inactive”. For `O=C1OC(=O)c2c(Cl)c(Cl)c(Cl)c(Cl)c21`, the Potency was “inactive”. With `COc1ccc(OC)cc1` the Potency was “inactive”. In the case of `OCCO`, the Potency is reported as “inactive”. For `Cc1ccc2nc(-c3ccc(N)cc3)sc2c1S(=O)(=O)O`, the Potency was “inactive”. In the case of `CCN(CC)c1cccc(O)c1`, the Potency is reported as “inactive”. In the case of `CC/C=C1/OC(=O)c2ccccc21`, the Potency is reported as “inactive”. With `CCC(C)O` (stereo not given) the Potency was “inactive”. With `NC(=O)c1cccc([N+](=O)[O-])c1` the Potency was “inactive”. In the case of `Cc1ccc(C)c([N+](=O)[O-])c1`, the Potency is reported as “inactive”. For `CCOc1cccc(N)c1`, the Potency was “inactive”. In the case of `COc1ccc(N=[N+]([O-])c2ccc(OC)cc2)cc1`, the Potency is reported as “inactive”.
